Measured values reported in PubChem BioAssay.
Activity calls are given as the source filed them.

How the values were obtained:
[1] = test system: PRMT1 (protein arginine N-methyltransferase 1); experiment: small molecules binding arginine methyltransferase PRMT1 – biochemical, small-molecule microarray, 635 nm fluorescence, primary screen (AID 1088); details: higher = more signal;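 note: binding of Prmt1 protein to compounds spotted on small-molecule microarray slides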
[2] = growth effects on S. cerevisiae YJM789 – YJM789 clinical isolate, OD600, 24 h, basal, primary screen (AID 1089); details: higher = more signal, called active from +8 up or from −8 down;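 note: growth of clinical yeast isolate S. cerevisiae YJM 789 seeded 1000 cells per well; test concentration not given here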
[3] = S. pombe growth modifiers, basal conditions – strain 972, OD600, 24 h, no modulator, primary screen (AID 1090);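 note: basal condition with compound alone and no growth modifier present; test concentration not given here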; details: S. pombe 972 growth, higher = more signal, called active from +8 up or from −8 down
[4] = budding yeast growth modifiers under rapamycin – strain BY4716, OD600, 96 h, primary screen (AID 1091); note: test concentration not given here; details: S. cerevisiae BY4716 + rapamycin, higher = more signal, called active from +8 up or from −8 down
[5] = target: Torsin-1A-interacting protein 2 (Homo sapiens) (UniProt Q8NFQ8); experiment: small molecules binding lysate-expressed LULL1 – cell lysate, human LULL1 lysate, 635/667 nm fluorescence, primary screen (AID 1092); details: small-molecule microarray, hLULL1 lysate binding, 635 nm fluorescence; higher = more signal;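 note: probe is lysate of COS7 cells overexpressing human LULL1; score merges per-feature 667 nm fluorescence with signal-to-noise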
[6] = optical density change of DRC41 E. coli – strain DRC41, OD650, 24 h, E. coli filamentation project, primary screen (AID 1093);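 note: MC1000 strain lacking acrAB efflux and sulA so SOS filamentation is blocked; test concentration not given here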; details: E. coli DRC41 growth, higher = more signal, called active from +8 up or from −8 down
[7] = probe aLefty2 binding to arrayed compounds – biochemical, biotinylated probe, 635/667 nm fluorescence, primary screen (AID 1094); details: small-molecule microarray, higher = more signal;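 note: score merges spot fluorescence near 667 nm with spot signal-to-noise ratio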
[8] = test system: Noggin (protein binding on small-molecule microarray); experiment: small molecules binding Noggin protein – biochemical, 635/667 nm fluorescence, primary screen (AID 1095); details: 635 nm fluorescence, higher = more signal;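 note: score merges 667 nm feature fluorescence with signal to noise over triplicate slides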
[9] = target: Neurogenic locus notch homolog protein 3 (Homo sapiens) (UniProt Q9UM47); experiment: small molecules binding NOTCH3 protein – biochemical, 635/667 nm fluorescence, primary screen (AID 1096); details: small-molecule microarray, 635 nm fluorescence, higher = more signal
[10] = probe aEGFR binding to arrayed compounds – biochemical, biotinylated probe, 635/667 nm fluorescence, primary screen (AID 1097); details: small-molecule microarray, higher = more signal;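 note: probe is a biotinylated anti-EGFR antibody binding compounds printed on slides; score combines fluorescence near 667 nm and signal to noise of each spot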

Chain of Torsin-1A-interacting protein 2 (Homo sapiens) (Q8NFQ8 whole entry, looked up): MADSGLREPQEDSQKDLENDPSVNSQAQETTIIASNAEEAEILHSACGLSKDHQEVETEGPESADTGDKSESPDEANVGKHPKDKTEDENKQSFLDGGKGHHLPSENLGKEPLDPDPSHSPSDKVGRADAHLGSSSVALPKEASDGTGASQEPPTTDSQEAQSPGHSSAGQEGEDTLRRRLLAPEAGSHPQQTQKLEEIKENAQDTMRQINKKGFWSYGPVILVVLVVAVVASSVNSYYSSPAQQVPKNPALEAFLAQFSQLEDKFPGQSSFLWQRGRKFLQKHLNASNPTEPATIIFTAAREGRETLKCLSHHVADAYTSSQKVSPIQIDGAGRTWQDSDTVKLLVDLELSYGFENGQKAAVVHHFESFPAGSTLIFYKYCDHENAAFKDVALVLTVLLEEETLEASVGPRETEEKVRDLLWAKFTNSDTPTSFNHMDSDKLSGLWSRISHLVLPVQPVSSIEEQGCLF
Chain of Neurogenic locus notch homolog protein 3 (Homo sapiens) (Q9UM47 whole entry, looked up): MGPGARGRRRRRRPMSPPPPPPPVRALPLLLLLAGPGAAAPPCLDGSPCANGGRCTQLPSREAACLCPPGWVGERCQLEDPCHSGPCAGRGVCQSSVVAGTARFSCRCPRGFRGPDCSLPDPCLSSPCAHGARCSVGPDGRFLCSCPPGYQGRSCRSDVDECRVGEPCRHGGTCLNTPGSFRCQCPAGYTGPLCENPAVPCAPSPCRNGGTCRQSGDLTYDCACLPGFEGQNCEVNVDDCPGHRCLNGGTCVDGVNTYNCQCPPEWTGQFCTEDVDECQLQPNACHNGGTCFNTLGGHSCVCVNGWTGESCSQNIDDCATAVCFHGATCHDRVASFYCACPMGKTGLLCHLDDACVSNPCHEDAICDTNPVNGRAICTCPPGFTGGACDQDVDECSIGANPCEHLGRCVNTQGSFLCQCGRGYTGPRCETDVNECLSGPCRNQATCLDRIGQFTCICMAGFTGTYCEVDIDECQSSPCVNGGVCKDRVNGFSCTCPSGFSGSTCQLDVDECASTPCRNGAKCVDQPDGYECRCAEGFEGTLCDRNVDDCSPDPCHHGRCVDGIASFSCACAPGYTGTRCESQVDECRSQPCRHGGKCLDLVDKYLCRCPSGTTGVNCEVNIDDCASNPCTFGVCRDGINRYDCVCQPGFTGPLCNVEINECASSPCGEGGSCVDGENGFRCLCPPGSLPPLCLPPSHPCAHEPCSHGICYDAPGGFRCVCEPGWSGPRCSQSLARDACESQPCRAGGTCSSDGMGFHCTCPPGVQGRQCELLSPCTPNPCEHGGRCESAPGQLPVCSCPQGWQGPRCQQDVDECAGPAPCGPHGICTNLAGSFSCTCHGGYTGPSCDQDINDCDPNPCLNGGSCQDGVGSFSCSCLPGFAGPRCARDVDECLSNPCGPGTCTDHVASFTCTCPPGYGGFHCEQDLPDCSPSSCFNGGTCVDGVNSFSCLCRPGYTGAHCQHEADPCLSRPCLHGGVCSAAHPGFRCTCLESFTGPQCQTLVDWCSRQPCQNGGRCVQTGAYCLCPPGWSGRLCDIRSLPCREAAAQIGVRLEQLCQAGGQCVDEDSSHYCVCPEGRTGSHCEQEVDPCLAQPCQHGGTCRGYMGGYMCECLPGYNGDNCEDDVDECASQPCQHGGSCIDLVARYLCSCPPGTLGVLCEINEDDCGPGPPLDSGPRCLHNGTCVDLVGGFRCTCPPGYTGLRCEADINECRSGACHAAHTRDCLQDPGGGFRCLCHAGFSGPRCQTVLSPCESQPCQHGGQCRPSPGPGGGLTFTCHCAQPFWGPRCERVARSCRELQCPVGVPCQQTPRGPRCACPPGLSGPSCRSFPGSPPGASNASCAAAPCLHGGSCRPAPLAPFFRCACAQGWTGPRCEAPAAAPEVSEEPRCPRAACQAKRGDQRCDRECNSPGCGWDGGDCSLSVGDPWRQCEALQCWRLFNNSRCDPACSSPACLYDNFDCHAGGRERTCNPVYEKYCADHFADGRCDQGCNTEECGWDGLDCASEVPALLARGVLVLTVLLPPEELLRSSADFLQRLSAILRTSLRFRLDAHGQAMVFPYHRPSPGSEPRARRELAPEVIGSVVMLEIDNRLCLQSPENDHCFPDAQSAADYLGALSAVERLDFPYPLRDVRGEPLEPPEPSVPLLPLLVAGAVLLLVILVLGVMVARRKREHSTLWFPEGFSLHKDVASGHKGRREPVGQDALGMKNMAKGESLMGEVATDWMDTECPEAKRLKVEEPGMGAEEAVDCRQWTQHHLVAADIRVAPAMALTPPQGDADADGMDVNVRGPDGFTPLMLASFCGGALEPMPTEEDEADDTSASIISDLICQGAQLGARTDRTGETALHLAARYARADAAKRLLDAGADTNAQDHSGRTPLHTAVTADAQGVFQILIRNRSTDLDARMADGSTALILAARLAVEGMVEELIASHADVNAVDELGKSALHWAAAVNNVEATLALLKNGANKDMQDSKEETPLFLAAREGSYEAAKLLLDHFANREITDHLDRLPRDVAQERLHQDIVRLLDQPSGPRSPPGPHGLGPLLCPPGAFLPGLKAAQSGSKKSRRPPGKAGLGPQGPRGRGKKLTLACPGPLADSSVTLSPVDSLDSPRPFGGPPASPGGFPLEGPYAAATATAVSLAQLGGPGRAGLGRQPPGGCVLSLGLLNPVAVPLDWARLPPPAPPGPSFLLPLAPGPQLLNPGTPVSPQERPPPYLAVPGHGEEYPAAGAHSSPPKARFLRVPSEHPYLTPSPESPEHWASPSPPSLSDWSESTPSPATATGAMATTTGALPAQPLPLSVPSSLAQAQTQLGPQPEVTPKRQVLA

SMILES | composite z-score [1] | z-score [2] | z-score [3] | z-score [4] | composite z-score [5] | z-score [6] | composite z-score [7] | composite z-score [8] | composite z-score [9] | composite z-score [10]
CN1C(=O)C2C=CC(C(O)Cc3ccccc3)N(N(c3ccccc3)c3ccccc3)C2C1=O (stereo not given) | 0.795 | -0.179 (inactive) | 0.759 (inactive) | 1.11 (inactive) | 2.22 | -1.39 (inactive) | 0.107 | 0.218 | 0.839 | -0.137
NC(=O)NCC#Cc1ccc2c(c1)[C@]1(C(=O)N2)[C@H](C(=O)O)[C@H]2C(=O)O[C@H](c3ccccc3)[C@H](c3ccccc3)N2[C@@H]1c1ccccc1OCCO | 1.43 | -1.39 (inactive) | -1.19 (inactive) | -0.675 (inactive) | 1.43 | 3.22 (inactive) | 0.857 | 1.01 | 1.11 | 0.0223
COC(=O)[C@@]1(Cc2ccc(F)cc2)[C@H]2c3cc(C(=O)N4CCCC4)n(CCF)c3C[C@H]2CN1C(=O)c1ccccc1 | -0.195 | -0.496 (inactive) | -0.202 (inactive) | -0.0254 (inactive) | 3.13 | 0.164 (inactive) | 1.49 | -0.258 | 1.13 | 0.879
CC(C)OC(=O)CC(=O)CC(O)c1cccc(C#N)c1 (stereo not given) | 0.864 | -2.17 (inactive) | -0.0003 (inactive) | -1.66 (inactive) | 2.15 | 0.435 (inactive) | 0.237 | -0.412 | 0.753 | 0.0201
COC(=O)C1(Cc2ccccc2)C=C2C(=C(C(C)C)C(=O)C2C)CN1 (stereo not given) | -1.15 | 0.557 (inactive) | -0.315 (inactive) | 0.471 (inactive) | 2.41 | -1.53 (inactive) | 0.469 | -1.79 | -1.05 | 0.156
C=CCN1C(=O)[C@@]2(CCC(=O)OC(C)(C)C)N=C(c3ccc(OCCCO)cc3)O[C@H]2c2ccccc21 | 1.47 | -1.89 (inactive) | -5.84 (inactive) | 1.44 (inactive) | 2.71 | 0.784 (inactive) | 0.107 | 1.24 | 1.09 | -0.146
COc1cc(CO)cc(I)c1O[C@H]1C=C(C(=O)NCCO)C[C@@H](NCc2ccccc2F)[C@@H]1O | 1.13 | 2.24 (inactive) | -3.89 (inactive) | 0.519 (inactive) | 0.491 | 1.77 (inactive) | -0.0943 | 1.05 | 0.75 | -0.151
CC(C)CNC(=O)[C@@H]1c2ccccc2C(=O)N(Cc2cc(F)cc(C(F)(F)F)c2)[C@H]1c1ccc(CO)cc1 | 1.4 | -0.212 (inactive) | -0.758 (inactive) | -0.483 (inactive) | 1.73 | 2.93 (inactive) | 0.188 | 0.179 | 0.379 | -0.0214
COC(=O)[C@@]1(Cc2ccc(OC)cc2)[C@H]2c3cc(C(=O)N(C)C)n(CCc4c[nH]c5ccc(O)cc45)c3C[C@H]2CN1C(=O)c1ccccc1 | 0.56 | 1.94 (inactive) | 0.466 (inactive) | 3.51 (inactive) | 3.36 | -0.765 (inactive) | 0.41 | -0.0794 | 1.02 | 0.102
CCOc1cc(C(O)C2C=CC3C(=O)N(C)C(=O)C3N2N2CCCCC2)ccc1O (stereo not given) | 0.163 | 1.26 (inactive) | 0.803 (inactive) | 1.63 (inactive) | 2.56 | -0.613 (inactive) | 0.0209 | -0.185 | 0.0152 | 0.0054
Cc1ccc(S[C@]2(C(=O)NCCN3CCOCC3)CC(=O)N(Cc3ccccc3C(F)(F)F)[C@@H]2c2ccc(CO)cc2I)cc1 | 0.783 | -1.57 (inactive) | -4.24 (inactive) | 0.176 (inactive) | 1.2 | -0.28 (inactive) | -0.145 | -0.586 | -0.689 | -0.233
[N-]=[N+]=Nc1ccccc1C[C@]1(C(=O)NCc2ccccc2)N=C(c2ccc(OCCCO)cc2)O[C@H]1c1ccccc1 | 1.56 | -0.623 (inactive) | 0.69 (inactive) | 17.8 (active) | 3.34 | 0.7 (inactive) | 0.206 | 0.383 | 1.12 | 0.048
[N-]=[N+]=NCc1ccccc1C[C@@]1(C(N)=O)N=C(c2ccc(OCCCO)cc2)O[C@@H]1c1ccccc1CN=[N+]=[N-] | 1.22 | 0.656 (inactive) | -0.0127 (inactive) | 0.0339 (inactive) | 2.94 | 0.585 (inactive) | 0.123 | -0.0392 | 0.808 | 0.263
COC(=O)[C@@]1(Cc2ccccc2)[C@H]2c3cc(C(=O)N4CCCC4)n(C[C@H](O)CO)c3C[C@H]2CN1C(=O)c1ccccc1 | -0.956 | 0.43 (inactive) | 1.74 (inactive) | -0.167 (inactive) | 3.45 | -0.436 (inactive) | 0.127 | 0.334 | 0.873 | 0.08
COc1ccc([Si](C)(C)[C@@H]2[C@@H](CC(=O)N3CCC[C@H]3CO)O[C@]3(C(=O)N(Cc4ccc(N5C(=O)c6cccc7cccc5c67)cc4)c4ccccc43)[C@H]2C)cc1 | 1.54 | 0.035 (inactive) | 0.378 (inactive) | 0.922 (inactive) | 3.07 | 1.84 (inactive) | -0.238 | 1.41 | 1.08 | -0.129
C=CCN1Cc2ccccc2C[C@@]2(N=C(c3ccc(OCCCO)cc3)O[C@H]2c2ccccc2)C1=O | 1.55 | -4.69 (inactive) | -11.1 (active) | 4.42 (inactive) | 3.13 | 0.55 (inactive) | -0.051 | 1.04 | 0.968 | 0.0047
CCOC(=O)C1=C[C@@H](c2ccccc2)N(S(=O)(=O)c2ccc(C)cc2)[C@H]1c1cccc(Cl)c1 | 1.57 | 0.962 (inactive) | 1.71 (inactive) | 2.24 (inactive) | 2.67 | -0.913 (inactive) | 0.268 | 0.688 | 1.07 | 0.143
C=CCOC(=O)[C@@H]1[C@H]2C(=O)O[C@H](c3ccccc3)[C@H](c3ccccc3)N2[C@H](c2ccc(OCCOC(=O)[C@H]3C[C@H]4C(=O)N[C@@H](CCCCNC(C)=O)C(=O)N4[C@H]3c3cccc(OCCO)c3)cc2)[C@@]12C(=O)Nc1ccc(I)cc12 | 1.54 | 1.71 (inactive) | 1.38 (inactive) | 3.9 (inactive) | 1.78 | 0.136 (inactive) | -0.195 | 1.68 | 1.12 | -0.0882
CC(C)C[C@@H]1NC(=O)[C@H]2C[C@@H](C(=O)NCCCCCC[N+](C)(C)C)[C@@H](c3cccc(OCCO)c3)N2C1=O | 1.13 | -1.15 (inactive) | -0.455 (inactive) | -0.794 (inactive) | 2.49 | 0.319 (inactive) | -0.166 | 1.47 | 1.07 | 0.038
COc1ccccc1CN1C(=O)c2ccccc2[C@](Cc2ccccc2I)(C(=O)NC(C)C)[C@@H]1c1ccc(CO)cc1 | 1.53 | 0.188 (inactive) | 0.0889 (inactive) | 0.152 (inactive) | 2.05 | -1.01 (inactive) | -0.158 | 1.22 | 1.06 | 0.0583
C[C@]1(C(=O)NCCN2CCOCC2)c2ccccc2C(=O)N(Cc2ccc(OC(F)(F)F)cc2)[C@H]1c1ccc(CO)cc1 | 0.562 | -0.15 (inactive) | -0.859 (inactive) | -0.854 (inactive) | 1.82 | 0.365 (inactive) | -0.0823 | 0.557 | 0.164 | -0.213
O=C1NC(=O)C2C1C=CC(C(O)c1ccc3c(c1)OCO3)N2Nc1ccccn1 (stereo not given) | 0.227 | -0.976 (inactive) | 1.02 (inactive) | -0.939 (inactive) | 2.78 | -0.541 (inactive) | 0.0787 | 0.233 | 0.552 | -0.0999
CN1C(=O)[C@@]2(CCS(=O)(=O)c3ccccc3)N=C(c3ccc(OCCCO)cc3)O[C@H]2c2ccccc21 | 1.53 | -0.175 (inactive) | -0.585 (inactive) | 2.05 (inactive) | 3.05 | 0.708 (inactive) | 0.276 | 0.931 | 0.377 | -0.0493
COCCCNC(=O)[C@@H]1c2ccccc2C(=O)N(Cc2ccccc2C(F)(F)F)[C@H]1c1ccc(CO)cc1 | 0.12 | -0.409 (inactive) | -0.514 (inactive) | -0.368 (inactive) | 0.73 | 0.598 (inactive) | -0.0855 | -0.789 | -0.941 | -0.0146
C=CC1c2cc(O)c(OC)cc2CCN1Cc1sc2ccccc2c1Cl (stereo not given) | 0.756 | -1.62 (inactive) | -19.2 (active) | -0.399 (inactive) | 2.49 | -0.368 (inactive) | 0.233 | 0.123 | 0.968 | 0.0673
COc1c(C)cc(-c2cc3c(c(Cc4ccccc4)n2)[Si](C(C)C)(C(C)C)OC3)cc1C | -0.13 | 0.784 (inactive) | 0.567 (inactive) | 1.04 (inactive) | 0.323 | -0.733 (inactive) | -0.157 | 0.529 | 0.598 | -0.0509
COC(=O)[C@@]1(Cc2ccccc2)[C@H]2c3cc(C(=O)N4CCCC4)n(Cc4ccsc4Br)c3C[C@H]2CN1C(=O)c1ccccc1 | 0.12 | 0.333 (inactive) | 1.22 (inactive) | 1.35 (inactive) | 3.43 | -0.575 (inactive) | 0.41 | -0.142 | 1.05 | 0.272
O=C1NC(=O)C2C1C=CC(C(O)c1ccc(Br)cc1)N2Nc1ccccn1 (stereo not given) | 0.215 | -1.26 (inactive) | 0.61 (inactive) | -0.683 (inactive) | 1.18 | -0.931 (inactive) | 0.119 | 0.248 | 0.63 | 0.315
CCOC(=O)C[C@H]1[C@H](OC(=O)c2ccc(-c3ccccc3)cc2)[C@@H](NC(=O)c2ccc3ccccc3c2)c2cc(OCCCO)ccc2N1C(=O)c1ccc2ccccc2n1 | 1.15 | -0.72 (inactive) | -0.918 (inactive) | 0.592 (inactive) | 1.47 | -0.56 (inactive) | -0.0358 | 0.372 | 0.895 | 0.0167
